Measurements taken from PubChem BioAssay (NCI).
About 83,000 compounds went through this panel and 20% of them were active in at least one assay; those are over-represented in the sample as a whole.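 Activity criterion: percent growth below 10, measured after cells in 96-well plates were exposed to a single compound concentration for 48 hours.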 Values without a mark were called inactive. Activity calls are given as the source filed them.

Columns and labels:
Experiment in all cases: NCI-60 one-dose screen, 48 h (100 = growth as untreated, 0 = no growth, -100 = all killed)
Settings in all cases: 10 µM unless noted
[1] = system: DU-145 prostate
[2] = system: K-562 leukemia
[3] = system: MALME-3M melanoma
[4] = system: MDA-MB-231 breast
[5] = system: RXF 393 renal
[6] = system: SF-268 CNS
[7] = system: SF-295 CNS
[8] = system: SF-539 CNS
[9] = system: UACC-257 melanoma
[10] = system: M14 melanoma
[11] = system: HCT-15 colon
[12] = system: HT29 colon
[13] = system: SNB-75 CNS
[14] = system: SNB-19 CNS
[15] = system: U251 CNS
[16] = system: PC-3 prostate
[17] = system: SK-MEL-5 melanoma
[18] = system: UACC-62 melanoma
[19] = system: LOX IMVI melanoma
[20] = system: SK-MEL-28 melanoma

Row | SMILES | growth [1] [%] | growth [2] | growth [3] | growth [4] [%] | growth [5] [%] | growth [6] [%] | growth [7] [%] | growth [8] | growth [9] [%] | growth [10] | growth [11] [%] | growth [12] | growth [13] | growth [14] [%] | growth [15] [%] | growth [16] [%] | growth [17] | growth [18] | growth [19] | growth [20] [%]
1 | C=C1/C(=C\C=C2/CCC[C@]3(C)[C@@H]([C@H](C)CCCC(C)(C)O)CC[C@@H]23)C[C@@H](OC(=O)CBr)C[C@@H]1O | 92.7 | 30.8% | -67.3% (active) | 20.5 | 93.3 | 18 | 94.6 | -43.1% (active) | 99.3 | 84.4% | 54.6 | 39.2% | 49.1% | 94.6 | 70.6 | 40 | 84.7% | 69% | -50.9% (active) | 93.6
2 | C=C(C)[C@@H]1CC[C@]2(C#N)CC[C@]3(C)[C@H](CC[C@@H]4[C@@]5(C)CCCNC(C)(C)[C@@H]5CC[C@]43C)[C@@H]12 | 65.5 | -26.2% (active) | 81% | 57.6 | 82.3 | 87.1 | 92.9 | 84% | 70.8 | 64.4% | 23 | 9.37% (active) | 83.9% | 78.6 | 16.7 | 68.7 | 86.4% | 88.6% | -44.3% (active) | 97.3
3 | COc1cc(OCc2cccc(-c3ccccc3)c2C)cc(OC)c1CN1CCCCC1C(=O)NCCOCCOCCN (stereo not given) | 65.7 | -19.8% (active) | 54.1% | 57.5 | 59 | 87 | 89.3 | 87.7% | 99.7 | -27.5% (active) | 87.9 | 5.46% (active) | 73.8% | 67.9 | 25.7 | 74.6 | 87.2% | 99.4% | -73.7% (active) | 87.7
4 | COc1ccc2c(c1)C(c1c[nH]c3ccccc13)(c1c[nH]c3ccccc13)CCO2 | 74.6 | 29.5% | 88.8% | 35.1 | 76.1 | 52.2 | 36.6 | 71.7% | 48.1 | 39.7% | 41.8 | 23.8% | 28% | 66.4 | 42.2 | 31 | 66.2% | 44.9% | 42.6% | 54.2
5 | Cc1ccc(-c2nc(C#N)c(S(=O)(=O)n3nc(C)cc3N)o2)cc1 | 108 | -17.2% (active) | -63.3% (active) | 88.3 | 76.8 | 93.5 | 109 | 96.7% | 95.1 | 48.8% | 49.2 | 50.1% | 97.6% | 97.5 | 95.4 | 85 | 90% | 96.1% | 56.4% | 93.8
6 | C=C(C)Cn1c(SCC(=O)c2cccs2)nc2sc3c(c2c1=O)CCCC3 | 50.9 | 41% | 71.5% | 65.5 | 52.2 | 42.2 | 42.2 | 39.3% | 81.5 | 77.6% | 22.7 | 38.9% | 62.6% | 45.1 | 36.3 | 48.6 | 36.4% | 44.8% | 4.51% (active) | 55.3
7 | CO[C@H]1CC(c2ccc[nH]2)=N[C@]12O[C@@H](C)C[C@@H]1CCCCCCCc3ccc([nH]3)[C@H]12 | 30.3 | 21.3% | -14.5% (active) | 14.1 | 52.7 | 48.6 | 17.4 | 20% | 13.2 | 13.2% | 10.4 | 12.3% | 3.5% (active) | 55.4 | 19.7 | 42.2 | -38.4% (active) | -47.8% (active) | -45.1% (active) | 38.6
